Bioassay records: PubChem, National Center for Advancing Translational Sciences (NCATS)
SARS PLP yeast – SARS-CoV PLP inhibition in yeast; 0.19% of 330,000 active; Potency, µM (top dose mostly 32.9 µM), for the others: at the top dose activity, positive = growth rescue, actives largely listed as activators; S. cerevisiae expressing SARS-CoV PLpro, growth rescue; calls by dose curve; further: 0% is about no effect; nearly all actives have a fitted effect of over 55% in size
Sm TGR inh – S. mansoni TGR enzyme inhibition; 3% of 360,000 active; purified TGR, DTNB reduction, TNB absorbance 405 nm; AID 485364; Potency, µM (highest dose often 114 µM), for inactives: top-dose activity change, negative = inhibition, usual class: inhibitors; further: on the % scale 0 is the no-effect control and ±100 the full control effect; nearly all actives have a fitted effect of over 60% in size
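Kinetic colorimetric format: TGR-catalysed, NADPH-driven DTNB reduction monitored via TNB absorbance. Enzyme dispensed at 20 nM; compound exposure 15 min at room temperature before reaction start.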
TbPYK inhibitor – T. brucei pyruvate kinase inhibition. Q57TT1. TbPYK enzyme, Kinase-Glo Plus ATP luminescence, 45 min. Potency, µM (highest dose often 76.8 µM), for inactives: top-dose activity, negative = inhibition, usual class: inhibitors. 0.12% of 410,000 active; further: on the % scale 0 is the no-effect control and ±100 the full control effect; nearly all actives have a fitted effect of over 50% in size
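Screened from lowest to highest concentration, compounds were pinned into TbPYK/substrate mixtures, and ADP (130 uM final) was added. Plates sat at room temperature for 45 min prior to Kinase-Glo Plus detection by luminescence.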
RE007 growth inh – less growth of the S. pombe RE007 Vpr strain; Potency, µM (doses to about 92.2 µM), for inactives: top-dose activity change, negative = less growth, most hits filed as inhibitors; 0.21% of 360,000 active; S. pombe RE007 Vpr strain, BacTiter-Glo ATP luminescence, 24 h; active means well fitted falling curve with a large enough effect; inconclusive means small, poorly fitted or top-dose-only effect; inactive means no such curve, though single readings can be large or run the other way; further: on the % scale 0 is the no-effect control and ±100 the full control effect; nearly all actives have a fitted effect of over 50% in size
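Fission yeast RE007 carrying one integrated HIV-1 vpr copy, seeded at OD 0.01 in PMG+AL medium with 23 nL pinned compound. Grown 24 h at 30 degrees; viability read by BacTiter-Glo luminescence after 5 min.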
AmpC inh detg – AmpC beta-lactamase inhibition with detergent present | P00811 | AmpC hydrolysis of nitrocefin, absorbance 480 nm, 0.01% Triton | Potency, µM (highest dose often 114 µM), without a hit: at the top dose activity change, negative = inhibition, actives largely listed as inhibitors | 0.041% of 370,000 active | AID 485294;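 further: 0% = no-compound wells and -100% = no-enzyme wells; nearly all actives have a fitted effect of over 25% in size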
Target sequence (P00811 whole entry, looked up): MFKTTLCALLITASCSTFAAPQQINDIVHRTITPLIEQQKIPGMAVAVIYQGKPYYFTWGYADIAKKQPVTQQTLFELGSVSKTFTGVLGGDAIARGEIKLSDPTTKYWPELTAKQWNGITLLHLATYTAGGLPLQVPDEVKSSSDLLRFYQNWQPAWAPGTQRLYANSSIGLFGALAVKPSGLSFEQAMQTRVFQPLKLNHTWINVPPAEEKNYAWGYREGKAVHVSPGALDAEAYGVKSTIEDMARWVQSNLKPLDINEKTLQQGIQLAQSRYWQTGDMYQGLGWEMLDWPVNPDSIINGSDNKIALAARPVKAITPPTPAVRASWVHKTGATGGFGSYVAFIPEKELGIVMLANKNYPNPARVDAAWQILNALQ
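AmpC (5.3 nM in the dispensed reagent) in 20 mM phosphate pH 7.0 with 0.01% (detergent screen) or 0.0001% Triton X-100 was preincubated with compounds for 15 min at room temperature. Nitrocefin was then added from an 800 uM solution, and hydrolysis was followed at 480 nm.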
AmpC no deterg – AmpC beta-lactamase inhibition without detergent | AID 485341 | AmpC nitrocefin hydrolysis, absorbance 480 nm, 0.0001% Triton | P00811 | 0.52% of 330,000 active | Potency, µM (series often up to 57.1 µM), for inactives: at the highest dose activity change, negative = inhibition, usual class: inhibitors;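 further: plate controls were no compound for no effect and no enzyme for full effect; nearly all actives have a fitted effect of over 20% in size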
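20 mM phosphate pH 7.0 + 0.01% (detergent screen) or 0.0001% Triton X-100; 5.3 nM AmpC reagent; cpd preinc 15 min RT; nitrocefin (800 uM stock) to start; A480 q20 s × 4 min; Activity was normalised to no-enzyme and no-compound control wells.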
Active calls of the source: *; [ ] = another dose, or the depositor's remark. Shown are actives, neighbours in structure and some others; about 3.3% of the full set was active somewhere. Unless noted, the call rests on the fitted dose curve; in most records, active means well fitted curve in the direction sought with a large enough effect; inconclusive means small, poorly fitted or top-dose-only effect, or another doubt; inactive means no such curve, though single readings can be large; an effect the other way counts as inactive or inconclusive. Potency means the concentration at half of the fitted maximal effect.

For C=CCn1c(CSc2ccc(C)cc2)n[nH]c1=S the results were SARS PLP yeast 11%, Sm TGR inh 4%, TbPYK inhibitor 4µM*, RE007 growth inh 14%, AmpC inh detg -15% and AmpC no deterg -55%.
CN(C)c1ccc(/C=N/NC(=O)CNC(=O)/C=C/c2ccco2)cc1 was read as SARS PLP yeast -2%, Sm TGR inh inconclusive, TbPYK inhibitor 5%, RE007 growth inh 6%, AmpC inh detg 3% and AmpC no deterg -32%.
`COc1ccccc1/C=c1\sc2nc(-c3ccco3)nn2c1=O` gave SARS PLP yeast 2%, Sm TGR inh 11µM*, TbPYK inhibitor 5%, RE007 growth inh -8%, AmpC inh detg inconclusive and AmpC no deterg -32%.
For Cc1cc(C(=O)OCC(=O)N2CC(C)CC(C)C2)c(C)o1 (stereo not drawn) the results were SARS PLP yeast 2%, Sm TGR inh 25µM*, TbPYK inhibitor -10%, RE007 growth inh -21%, AmpC inh detg -10% and AmpC no deterg 34%.
Screening COCCn1c(SCC(=O)c2ccc(Cl)cc2)nnc1C(C)C returned SARS PLP yeast -2%, Sm TGR inh 40µM*, TbPYK inhibitor inconclusive, RE007 growth inh 5%, AmpC inh detg -9% and AmpC no deterg -4%.
Cc1ccccc1Oc1cc(-n2ncc(Cl)c(Cl)c2=O)ncn1 was read as SARS PLP yeast -86%, Sm TGR inh 2µM*, TbPYK inhibitor 0%, RE007 growth inh inconclusive, AmpC inh detg -22% and AmpC no deterg -16%.
Screening OC1(c2ccc(Br)cc2)CCNCC1 returned SARS PLP yeast -2%, Sm TGR inh 50µM*, TbPYK inhibitor -3%, RE007 growth inh 1%, AmpC inh detg -15% and AmpC no deterg -12%.
For O=C(N/N=C/c1c(O)n(CCc2ccc(F)cc2)c(=O)[nH]c1=O)c1ccncc1 the results were SARS PLP yeast 19%, Sm TGR inh inconclusive, TbPYK inhibitor 2%, RE007 growth inh 2%, AmpC inh detg -5% and AmpC no deterg -44%.
COc1ccc(-c2ccc(CCC(=O)O)n2-c2ccccc2C(F)(F)F)cc1 was read as Sm TGR inh inconclusive, TbPYK inhibitor -10% and AmpC inh detg -4%.
Screening Cc1oc(-c2cccs2)[n+]([O-])c1C returned SARS PLP yeast 6%, Sm TGR inh -31%, TbPYK inhibitor -4%, RE007 growth inh 9%, AmpC inh detg inconclusive and AmpC no deterg -1%.
`CCOC(=O)C1=C(C)OC(N)=C(C#N)C1c1cc2cc(C)ccc2nc1N1CCCCC1` (stereo not drawn) gave SARS PLP yeast -20%, Sm TGR inh 3.5µM*, TbPYK inhibitor -11%, RE007 growth inh 4%, AmpC inh detg -10% and AmpC no deterg -12%.
Screening COc1ccc(-c2cn3c(n2)sc2cc(C(=O)NCC(C)c4ccccc4)ccc23)cc1 (stereo not drawn) returned Sm TGR inh 79µM*, TbPYK inhibitor 4% and AmpC inh detg 1%.
`O=C(COC(=O)c1cnc(Cl)c(Cl)c1)c1ccc(F)cc1` gave SARS PLP yeast -2%, TbPYK inhibitor 0%, RE007 growth inh 11% and AmpC no deterg -13%.
O=C(CNC(=O)c1ccc(Br)o1)Nc1ncccc1O was read as Sm TGR inh 45µM*, TbPYK inhibitor 3%, RE007 growth inh -8%, AmpC inh detg inconclusive and AmpC no deterg 17%.
Screening O=C(O)CC(NC(=O)C12CC3CC(CC(C3)C1)C2)c1ccc(Cl)cc1 (stereo not drawn) returned SARS PLP yeast 1%, Sm TGR inh 0%, TbPYK inhibitor 0%, RE007 growth inh 3%, AmpC inh detg -11% and AmpC no deterg -7%.
`CC(=O)Oc1cc2cccc(OC(C)=O)c(=O)c2c(OC(C)=O)c1OC(C)=O` gave SARS PLP yeast 8.9µM*, Sm TGR inh inconclusive, TbPYK inhibitor -3%, RE007 growth inh inconclusive, AmpC inh detg inconclusive and AmpC no deterg -50%.
Screening CC1=Nc2cc(C(=O)NC(C)C)ccc2Sc2ccc(C)cc21 returned Sm TGR inh 7%, TbPYK inhibitor 0% and AmpC inh detg 15%.
Cc1cc(C)cc(NC(=O)N2CCN(C(=O)c3nsc4ccccc34)CC2)c1 was read as Sm TGR inh -7%, TbPYK inhibitor -4%[15.4 µM] and AmpC inh detg 17%.
`CCOC(=O)c1c(C)[nH]c(C)c1S(=O)(=O)NCC(=O)Nc1ccc(C)c(N(C)C)c1` gave Sm TGR inh 14%, TbPYK inhibitor -4% and AmpC inh detg 0%.
`O=C(O)CCCNC(=O)/C(=C\C=C\c1ccccc1)NC(=O)c1ccccc1Cl` gave SARS PLP yeast 1%, Sm TGR inh 40µM*, TbPYK inhibitor -4%, RE007 growth inh -3%, AmpC inh detg -12% and AmpC no deterg -11%.
`O=C(O)c1ccccc1NC(=O)N1c2ccccc2Sc2ccccc21` gave Sm TGR inh -21%, TbPYK inhibitor -5% and AmpC inh detg inconclusive.
Screening O=C(NC1CCCCC1)c1ccc(S(=O)(=O)NCc2ccco2)cc1 returned SARS PLP yeast -1%, Sm TGR inh 45µM*, TbPYK inhibitor 10%, RE007 growth inh 17%, AmpC inh detg -10% and AmpC no deterg -27%.
For O=C(c1cccn1-c1nnc(N2CCCC2)s1)N1CCN(c2ccc(Cl)cc2)CC1 the results were Sm TGR inh -12%, TbPYK inhibitor -7%[15.4 µM] and AmpC inh detg 3%.
For CC(C)(C)c1ccc(C(=O)NC2(C(F)(F)F)NC(=O)N(CCc3ccccc3)C2=O)cc1 (stereo not drawn) the results were Sm TGR inh 17%, TbPYK inhibitor 2% and AmpC inh detg 19%.
`COc1ccc(C2C=C(c3ccc(Br)s3)Nc3ncnn32)cc1OC` (stereo not drawn) gave SARS PLP yeast -25%, Sm TGR inh 50µM*, AmpC inh detg -2% and AmpC no deterg 19%.
`N#CSCC(=O)c1cccc2ccccc12` gave SARS PLP yeast -91%, Sm TGR inh 32µM*, TbPYK inhibitor -15%, RE007 growth inh inconclusive, AmpC inh detg inconclusive and AmpC no deterg -28%.
